Values joined by “and” are separate entries in the source; they are usually repeats but may differ in a detail not shown here. Equal values may be shown once. Active and inactive are the calls of the source. No stated cut-off is given here; in the data, active means inhibition above about 80%; inactive means the rest.

The nature of one assay: UWB1.289_BRCA1 ovarian cancer growth, cell-based, BGB or cisplatin combinations (AID 1671459). To be noted: UWB1.289 BRCA1 ovarian carcinoma, drug combinations, cisplatin combination, concentration series, at 5 µM, stronger effect = higher value.
Regarding `CC(=O)OCC(CCn1cnc2cnc(N)nc21)COC(C)=O`, the inhibition (usually the change of the read-out against control, counted positive when it falls) was 11.9%.
The same measure, in the same setting: to `S=c1nc[nH]c2nc[nH]c12` belongs 100% and 93.5% and 94.9%; to `COc1c(N2CCNC(C)C2)c(F)cc2c(=O)c(C(=O)O)cn(C3CC3)c12` (centres undefined), -1.48% and 7.21%; to `CC1COc2c(N3CCN(C)CC3)c(F)cc3c(=O)c(C(=O)O)cn1c23` (centres undefined), -6.84% and 7.33% and -3.71%.
In the case of `O=C1c2c(O)ccc(O)c2C(=O)c2c(NCCNCCO)ccc(NCCNCCO)c21`, the inhibition was found to be 104%.
With `CS(=O)(=O)OCCCCOS(C)(=O)=O`, the inhibition was -4.07% and 9.32%.
Regarding `O=C(O)CCCc1ccccc1`, the inhibition stood at 25.2%.

A further assay is described as follows: human astrocyte viability loss, single and combined drugs, cytotoxicity control for chromothriptic childhood tumor combination screen, cell-based, BGB or cisplatin IC20 combos (AID 1671460).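 Further: cells exposed to compounds for 96 hours before viability readout; 0% = vehicle and 100% = killing control.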 To be noted: Human astrocytes, drug combinations, at 0.5 µM, stronger effect = higher value.
As for `CC(=O)OCC(CCn1cnc2cnc(N)nc21)COC(C)=O`, the inhibition was 8.43% (inactive).
Regarding `S=c1nc[nH]c2nc[nH]c12`, the inhibition was 13.8% (inactive) and -4.07% (inactive) and -10.8% (inactive).
With `COc1c(N2CCNC(C)C2)c(F)cc2c(=O)c(C(=O)O)cn(C3CC3)c12` (centres undefined), the inhibition is -3.01% (inactive) and 1.57% (inactive).
`CC1COc2c(N3CCN(C)CC3)c(F)cc3c(=O)c(C(=O)O)cn1c23` (centres undefined): the inhibition was -0.29% (inactive) and 4.48% (inactive) and 7.23% (inactive).
Same read-out and setting: under `O=C1c2c(O)ccc(O)c2C(=O)c2c(NCCNCCO)ccc(NCCNCCO)c21` stands 68.8% (inactive); under `CS(=O)(=O)OCCCCOS(C)(=O)=O`, 7.45% (inactive) and 3.61% (inactive); under `O=C(O)CCCc1ccccc1`, 2.17% (inactive).

These data come from PubChem BioAssay.
